Hits are enriched below; roughly 21% of the tested compounds scored in any of these assays.
CHX counter – Cycloheximide Counterscreen for Small Molecule Inhibitors of Shiga Toxin. actives 12% (n = 300,000). AID 2314, 2010. max response, %. cell reporter, cycloheximide protein synthesis inhibition counterscreen; in the data active means max response mostly above about 13%, no sharp cut-off; inactive means mostly below about 14%; further: read at 38.3 µM for the half of the compounds with a filed dose
HCV inh – qHTS Assay for Inhibitors of Hepatitis C Virus (HCV). Potency, µM (titrated, usually from 41.8 µM), usual class: inhibitors. AID 651820, 2012. actives 3.4% (n = 340,000). Huh7.5.1 HCVcc-Cre infection, luciferase reporter, 44 h
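Antiviral activity was scored by luciferase reporter output from cells infected with HCVcc-Cre (~0.5 moi) in presence of compound, 44 h infection period, cells seeded 1,000/well 4 h prior.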
Pf growth 48h – Primary qHTS for delayed death inhibitors of the malarial parasite plastid, 48 hour incubation. P. falciparum luciferase growth in erythrocytes, 48 h. Potency, µM (series often up to 28.7 µM), usual class: inhibitors. actives 5.9% (n = 310,000). AID 504832, 2011
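Parasite viability was followed by luminescence of a genomically integrated firefly luciferase. Cultures held 0.1% parasitemia at 2% hematocrit (final), incubated under 5% CO2 at 37 C.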
HCMV inh – qHTS Assay for inhibitors of the human cytomegalovirus (HCMV). HFF cells, HCMV-luciferase reporter, 72 h; active compounds read low. activity change, negative = inhibition, % at 57.5 µM. actives 4.5% (n = 410,000); in the data active means activity change below about -60%; inconclusive means no clear call, values can overlap the other calls; inactive means above about -39%
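Inhibition of viral replication was scored as loss of reporter luminescence in HFFs infected with HCMV-luciferase (MOI 1 PFU/cell) for 72 h; compounds tested at 2 doses, normalized to buffer and Salinomycin controls.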
Pf growth 96h – Primary qHTS for delayed death inhibitors of the malarial parasite plastid, 96 hour incubation. P. falciparum luciferase reporter growth, 96 h. Potency, µM (series often up to 28.7 µM), actives largely listed as inhibitors. actives 6.9% (n = 320,000)
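P. falciparum expressing integrated firefly luciferase grown in erythrocytes (2% hematocrit, 0.05% parasitemia final) with compounds for 96 hours at 37 C, 5% CO2. Growth inhibition read as loss of luminescence after adding luciferase detection reagent.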
Shiga inhibitor – A qHTS for Small Molecule Inhibitors of Shiga Toxin; Vero cells, Shiga toxin protein synthesis inhibition reporter; inhibition, % at 38.7 µM; actives 9.2% (n = 290,000); in the data active means inhibition mostly above about 28%, no sharp cut-off; inactive means mostly below about 43%
Large screens that a line does not name were inactive. Unless noted, the call rests on the fitted dose curve; in most records, active means well fitted inhibition curve with a large enough effect; inconclusive means small, poorly fitted or top-dose-only effect, or another doubt; inactive means no such curve, though single readings can be large or run the other way.

COc1cccc(C(=O)C2CCCN(Cc3cccc(-n4nc(C)cc4C)c3)C2)c1 (stereo not given)	HCV inh 35µM, Pf growth 48h inconclusive, Pf growth 96h inconclusive
COc1ccc2c(c1)[nH]c1c(C)nccc12	HCV inh inconclusive, Pf growth 48h inconclusive, HCMV inh -95, Pf growth 96h inconclusive (no result: CHX counter, Shiga inhibitor)
O=C1[C@H](Cc2ccccc2)NCCCC[C@@H](c2ccc(Cl)cc2)N1Cc1ccccc1	none (no result: CHX counter, Pf growth 48h, Pf growth 96h, Shiga inhibitor)
Cc1ccc(NC(=S)NC2CC3CCCC(C2)N3Cc2cccs2)cc1 (stereo not given)	HCV inh inconclusive, Pf growth 48h inconclusive
CCCCn1cc(S(=O)(=O)c2ccc(Cl)cc2)c(=O)c2cc(F)c(N3CCCC(C)C3)cc21 (stereo not given)	none (no result: CHX counter, HCV inh, Pf growth 48h, Pf growth 96h, Shiga inhibitor)
COc1ccc(NC(=O)Nc2nnc(CC(=O)Nc3ccccc3)s2)cc1	HCMV inh inconclusive
CN(C)S(=O)(=O)c1cccc(NC(=O)c2cc(-c3cccs3)nn2-c2ccccc2)c1	HCV inh inconclusive, Pf growth 48h inconclusive, HCMV inh inconclusive, Pf growth 96h 15µM
COCCNC(=O)CCn1nc(-c2ccc(C)cc2)ccc1=O	none
CCOC(=O)Cc1csc(NC(=S)NC(=O)c2ccccc2Br)n1	CHX counter 20.5
Nc1cc(=O)[nH]n1C1CCCCC1	none
CCOC(=O)Cc1csc(NC(=O)c2ccc(C)cc2)n1	CHX counter 33.6, Shiga inhibitor 90.9
COc1ccc(Cn2c(CCC(=O)Nc3cccc(Cl)c3)nc3cccnc32)cc1	none (no result: CHX counter, HCV inh, Pf growth 48h, Pf growth 96h, Shiga inhibitor)
Cc1nc2ccccc2c2c(N)cccc12	none (no result: CHX counter, Pf growth 48h, Pf growth 96h, Shiga inhibitor)
CCOc1ccc(S(=O)(=O)O)c2cccnc12	none (no result: CHX counter, HCV inh, Shiga inhibitor)
COC(=O)C1=C(c2ccc(F)cc2OCc2ccccc2)C[C@@H]2CC[C@H]1N2C(=O)NC(C)C	HCV inh inconclusive, Pf growth 48h 9.3µM, Pf growth 96h inconclusive (no result: CHX counter, Shiga inhibitor)
O=C(Nc1ccc(NC(=O)C2CC2)cn1)c1ccccc1Cl	CHX counter 33.3, HCV inh inconclusive, HCMV inh inconclusive, Shiga inhibitor 49.5 (no result: Pf growth 96h)
CCOc1ccc(NC(=O)c2nnn(CC(=O)Nc3ccccc3OC)c2N)cc1	CHX counter 19.0, HCV inh inconclusive, Pf growth 96h inconclusive
Cc1cc2nc(-c3ccccn3)c(-c3ccccn3)nc2cc1C	CHX counter 18 (no result: HCV inh)
COc1ccc(NC(=O)CS(=O)c2ccc(Br)cc2)cc1 (stereo not given)	none
COc1ccccc1CNC(=S)NCc1ccc(F)cc1	Pf growth 48h inconclusive, Pf growth 96h inconclusive
COc1ncnc2c1oc1nc(CC(C)C)c3c(c12)CCCC3	none
O=C(O)CSc1cc(NS(=O)(=O)c2ccc(Cl)cc2)c2ccccc2c1O	HCV inh inconclusive, Pf growth 48h inconclusive, HCMV inh -93, Pf growth 96h inconclusive
COC(=O)C1=C(c2ccc(OC(F)(F)F)cc2)C[C@@H]2CC[C@H]1N2C(=O)NCCOc1ccc(OC)cc1	HCV inh inconclusive, Pf growth 48h inconclusive, Pf growth 96h 5.9µM (no result: CHX counter, Shiga inhibitor)
Nc1ncnc2c1ncn2[C@@H]1O[C@H](CNCc2ccc(-c3cc(C(F)(F)F)ccc3Cl)o2)[C@@H](O)[C@H]1O	HCV inh 35µM (no result: CHX counter, Pf growth 48h, Pf growth 96h, Shiga inhibitor)
CN(C(=O)CSc1nc2ccc(NC(=O)c3ccccc3)cc2s1)c1ccccc1	none (no result: CHX counter, HCV inh, Pf growth 48h, Pf growth 96h, Shiga inhibitor)
Cc1ccc(-c2nc(=O)[nH]c3ccc(Br)cc23)cc1	HCMV inh inconclusive
C=CCn1c(SCC(=O)c2[nH]c(C)c(C(=O)OC)c2C)nc2scc(-c3ccc(OC)c(OC)c3)c2c1=O	HCV inh inconclusive, Pf growth 48h inconclusive, Pf growth 96h 2.9µM
C=CC1CN2CCC1CC2C(O)c1ccnc2ccccc12 (stereo not given)	none (no result: CHX counter, Pf growth 48h, Pf growth 96h, Shiga inhibitor)
Cc1nc2cc(NC(=O)Nc3ccc(Br)cc3)ccc2o1	CHX counter 46.7, HCV inh inconclusive, HCMV inh inconclusive, Shiga inhibitor 99.1
Cc1ccsc1C(=O)C1CCCN(Cc2cccc(OCCO)c2)C1 (stereo not given)	none
COc1cccc(C(=O)C2CCCN(Cc3cccc(C)n3)C2)c1 (stereo not given)	Pf growth 48h 2.9µM, HCMV inh inconclusive, Pf growth 96h inconclusive
CN(C)N=Nc1nc2c([nH]1)c(=O)n(C)c(=O)n2C	none
CCCCn1c(CN2CCN(c3ccc(F)cc3)CC2)nc2c1c(=O)n(C)c(=O)n2C	CHX counter 30, Pf growth 96h inconclusive
c1ccc(CC2CCN(c3ncnc4sccc34)CC2)cc1	CHX counter 13, HCV inh 4µM, HCMV inh -85
O=S(=O)(c1ccc(-c2n[nH]c(=S)o2)cc1)N1CCCC1	HCMV inh inconclusive, Pf growth 96h inconclusive
COc1cccc(-n2c(=O)c3cc(OC)c(OC)cc3n(CC(=O)Nc3ccccc3)c2=O)c1	none (no result: CHX counter, HCV inh, Pf growth 48h, Pf growth 96h, Shiga inhibitor)
O=C(O)c1cc2[nH]c3c(c2cc1Cl)CCCC3	Pf growth 96h inconclusive (no result: Shiga inhibitor)
CCCOC(=O)N1CCN(/[N+]([O-])=N/Oc2ccc([N+](=O)[O-])cc2[N+](=O)[O-])CC1	none (no result: HCV inh, Pf growth 48h, HCMV inh, Pf growth 96h)
Cc1cc2c(cc1C)-c1c(ssc1=Nc1ccc(S(N)(=O)=O)cc1)C(C)(C)N2	HCV inh 13µM
O=C(Nc1nccs1)c1cccc(NC(=O)C(F)(F)F)c1	CHX counter 17.9, Shiga inhibitor 73.5
CC(C)(C)c1ccc(C(=O)NCC(=O)OCc2cc(=O)n3nc(C4CC4)sc3n2)cc1	none (no result: CHX counter, HCV inh, Pf growth 48h, Pf growth 96h, Shiga inhibitor)
Cc1nc2ccccc2c(=O)n1NC(=O)c1cc(Br)ccc1Cl	none
O=C(Nc1ccc(NC(=O)C2CC2)cn1)c1ccccc1	CHX counter 25.7, Shiga inhibitor 43.0
CCN(CC)S(=O)(=O)c1cccc(NC(=O)c2cc(-c3cccs3)nn2-c2ccccc2)c1	HCV inh inconclusive, Pf growth 96h 12µM
N/C(=N\OC(=O)CCCOc1ccccc1)c1ccccn1	CHX counter 26, Shiga inhibitor 42
COc1ccc(C(=O)Nc2nccs2)cc1	CHX counter 29.0 (no result: Shiga inhibitor)
CC1=C(C(=O)N2CCCCCC2)CC(CC(=O)NCCc2ccccn2)C(=O)N1CCCN1CCCC1=O (stereo not given)	HCMV inh -84 (no result: CHX counter, HCV inh, Pf growth 48h, Pf growth 96h, Shiga inhibitor)
CC1=C(C(=O)Nc2ccc(C)cc2C)C(c2ccc([N+](=O)[O-])cc2)n2ncc(C(=O)Nc3ccc(F)cc3)c2N1 (stereo not given)	none (no result: CHX counter, HCV inh, Pf growth 48h, Pf growth 96h, Shiga inhibitor)
O=C(NCc1ccccc1)c1cc(C2COCCN2C(=O)c2cccs2)on1 (stereo not given)	none (no result: CHX counter, HCV inh, Pf growth 48h, Pf growth 96h, Shiga inhibitor)
Cc1cccn2c(=O)c3cc(C(=O)NCc4ccco4)c(=N)n(CCc4ccccc4)c3nc12	CHX counter 17, Pf growth 48h 0.59µM, Pf growth 96h 0.59µM, Shiga inhibitor 46
CCOc1ccc(C2OC(=O)Cc3cc(OC)c(OC)cc32)cc1 (stereo not given)	Pf growth 48h inconclusive, Pf growth 96h 1.2µM
Cc1ccc([N+](=O)[O-])cc1S(=O)(=O)N1CCn2cccc2C1c1ccc(F)c(F)c1 (stereo not given)	none (no result: CHX counter, HCV inh, Pf growth 48h, Pf growth 96h, Shiga inhibitor)
COc1cccc(C(C(=O)NC2CCCCC2)N(CCN2CCOCC2)C(=O)C2COc3ccccc3O2)c1 (stereo not given)	none

Assay outcomes: PubChem, National Center for Advancing Translational Sciences (NCATS)
